Compounds without any hit were thinned out: in the full panel of roughly 79,000, 15% have a hit. Calls of active or inactive are those of the source. No stated cut-off is given here; in the data, active means growth inhibition above about 70%; inactive means the rest.
Tests used:
[1] = NCI Yeast Anticancer Drug Screen. Data for the rad52 strain (AID 147);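 further: 0% = growth of vehicle-treated control cultures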; conditions: S. cerevisiae rad52 mutant growth inhibition, hits give high values
Summary of the method: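 Read-out: growth inhibition versus vehicle-treated controls. Cells were a DNA repair-deficient yeast strain treated with compounds.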

[2] = NCI Yeast Anticancer Drug Screen. Data for the wt1 strain (AID 149);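 further: 0% = growth of vehicle-treated wt1 cultures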; conditions: S. cerevisiae wt1 strain (SPY 50644) growth inhibition, hits give high values
Summary of the method: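 Growth inhibition read against vehicle controls after compound exposure of the wt1 yeast strain.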

[3] = NCI Yeast Anticancer Drug Screen. Data for the rad50EPP+ strain (AID 151);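 further: 0% = growth of vehicle-treated control cultures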; conditions: S. cerevisiae rad50 mutant strain, hits give high values
Summary of the method: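 Growth inhibition read against vehicle controls in rad50EPP+ yeast, a strain altered in DNA damage repair, after compound exposure.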

[4] = NCI Yeast Anticancer Drug Screen. Data for the rad50 strain (AID 155);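 further: 0% = growth of vehicle-only cultures of the same strain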; conditions: S. cerevisiae rad50 strain growth inhibition, hits give high values
Summary of the method: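 Readout: growth inhibition relative to vehicle-treated cultures. Compound exposure was carried out in a genetically defined yeast strain deficient in DNA damage repair.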

[5] = NCI Yeast Anticancer Drug Screen. Data for the mec2-1 strain (AID 157); conditions: S. cerevisiae mec2-1 strain, hits give high values
Summary of the method: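 Yeast mec2-1 mutant treated with compound. Readout: growth inhibition vs vehicle controls.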

[6] = NCI Yeast Anticancer Drug Screen. Data for the sgs1 mgt1 strain (AID 161);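 further: 0% = growth of cultures given vehicle only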; conditions: S. cerevisiae sgs1 mgt1 strain, hits give high values
Summary of the method: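 Genetically altered yeast, compound exposure, growth inhibition relative to vehicle.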

[7] = NCI Yeast Anticancer Drug Screen. Data for the cln2 rad14 strain (AID 165);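 further: 0% = growth equal to vehicle treated cultures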; conditions: S. cerevisiae cln2 rad14 strain, hits give high values
Summary of the method: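 cln2 rad14 yeast strain; compound exposure; growth inhibition read vs vehicle controls.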

[8] = NCI Yeast Anticancer Drug Screen. Data for the bub3 strain (AID 167); conditions: S. cerevisiae bub3 mutant strain, hits give high values
Summary of the method: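 Readout: yeast growth inhibition, expressed relative to vehicle-only wells. The test organism is a mutant strain from a panel with lesions in DNA repair or checkpoint genes.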

[9] = NCI Yeast Anticancer Drug Screen. Data for the wt2 strain (AID 169);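 further: 0% = growth of vehicle-treated yeast cultures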; conditions: S. cerevisiae wt2 strain growth inhibition, hits give high values
Summary of the method: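 Read-out: growth inhibition versus vehicle-treated control cultures after compound exposure of the yeast strain.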

[10] = NCI Yeast Anticancer Drug Screen. Data for the mlh1 strain (AID 171);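 further: 0% = growth of vehicle-treated control cultures of the same strain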; conditions: S. cerevisiae mlh1 strain growth inhibition, hits give high values
Summary of the method: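 Read-out: growth inhibition versus vehicle controls. Strain: engineered yeast with a defined DNA repair or cell cycle defect, compound-treated.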

[11] = NCI Yeast Anticancer Drug Screen. Data for the sgs1 strain (AID 173);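 further: 0% = growth of vehicle-only control cultures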; conditions: S. cerevisiae sgs1 mutant, hits give high values
Summary of the method: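 Read-out: yeast growth inhibition relative to vehicle controls, following compound exposure of a strain with a defined DNA repair/cell cycle alteration.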

[12] = NCI Yeast Anticancer Drug Screen. Data for the mlh1 rad18 strain (AID 175); conditions: S. cerevisiae mlh1 rad18 strain growth inhibition, hits give high values
Summary of the method: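 Yeast w/ defined DNA-repair lesions; compound exposure; growth vs vehicle controls → % inhibition.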

[13] = NCI Yeast Anticancer Drug Screen. Data for the rad18 strain (AID 177); conditions: S. cerevisiae rad18 mutant growth inhibition, hits give high values
Summary of the method: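 Readout: growth inhibition vs vehicle controls. Cells: genetically altered yeast strain, DNA repair defect.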

[14] = NCI Yeast Anticancer Drug Screen. Data for the mgt1 strain (AID 153); conditions: S. cerevisiae mgt1 mutant growth inhibition, hits give high values
Summary of the method: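 mgt1 yeast grown with test compound; read-out is growth inhibition versus vehicle-treated cultures.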

[15] = NCI Yeast Anticancer Drug Screen. Data for the rad14 strain (AID 159);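 further: 0% = growth of vehicle-treated control cultures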; conditions: S. cerevisiae rad14 strain growth inhibition, hits give high values
Summary of the method: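 Growth inhibition vs vehicle controls; genetically altered yeast strain (DNA damage repair defect) treated with test compounds.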

[16] = NCI Yeast Anticancer Drug Screen. Data for the CLN2oe strain (AID 163);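 further: 0% = growth of vehicle-only control cultures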; conditions: S. cerevisiae CLN2oe strain, hits give high values
Summary of the method: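 Read-out: yeast growth inhibition, expressed relative to vehicle-only controls. The strain bears an engineered cell-cycle alteration.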

[17] = at 5.0 µM (retest, dose inferred, filed as 0.5)
[18] = at 50.0 µM (retest, dose inferred, filed as 5.0)

Measured: growth inhibition

CC(=O)/C=C/c1cc([N+](=O)[O-])ccc1O
active: [1]; at 33.0 µM 79% | [1]; at 100.0 µM 97% | [2]; at 100.0 µM 97% | [3]; at 33.0 µM 78% | [3]; at 100.0 µM 95% | [4]; at 33.0 µM 83% | [4]; [18] 85% | [4]; at 50.0 µM 86% | [4]; at 100.0 µM 97% | [5]; at 33.0 µM 96% | [5]; [18] 89% | [5]; at 50.0 µM 90.5% | [5]; at 100.0 µM 99% | [6]; [18] 87% | [6]; at 50.0 µM 88.9% | [7]; [18] 87% | [8]; at 33.0 µM 95% | [8]; [18] 92% | [8]; at 100.0 µM 98% | [9]; at 33.0 µM 76% | [9]; at 100.0 µM 98% | [10]; at 33.0 µM 98% | [10]; at 100.0 µM 99% | [11]; at 33.0 µM 94% | [11]; at 100.0 µM 98% | [12]; [18] 97% | [12]; at 50.0 µM 85.1% | [13]; at 33.0 µM 74% | [13]; at 100.0 µM 97%
inactive: [1]; at 1.2 µM -47% | [1]; at 3.7 µM -33% | [1]; at 11.0 µM -9% | [2]; at 1.2 µM -12% | [2]; at 3.7 µM -33% | [2]; at 11.0 µM -2% | [2]; at 33.0 µM 66% | [3]; at 1.2 µM -27% | [3]; at 3.7 µM -4% | [3]; at 11.0 µM 30% | [4]; at 1.2 µM -22% | [4]; at 3.7 µM -20% | [4]; [17] 7% | [4]; at 11.0 µM -5% | [5]; at 1.2 µM -5% | [5]; at 3.7 µM -25% | [5]; [17] 0% | [5]; at 11.0 µM 29% | [6]; [17] 12% | [7]; [17] 36% | [7]; at 50.0 µM 46.5% | [8]; at 1.2 µM -28% | [8]; at 3.7 µM -18% | [8]; [17] 21% | [8]; at 11.0 µM 11% | [8]; at 50.0 µM 49.7% | [9]; at 1.2 µM -31% | [9]; at 3.7 µM -32% | [9]; at 11.0 µM -23% | [10]; at 1.2 µM -6% | [10]; at 3.7 µM 3% | [10]; at 11.0 µM 33% | [11]; at 1.2 µM -28% | [11]; at 3.7 µM -24% | [11]; at 11.0 µM 9% | [12]; [17] 24% | [13]; at 1.2 µM -51% | [13]; at 3.7 µM -47% | [13]; at 11.0 µM -23%

O=[N+]([O-])c1ccc2nc(=S)[nH]n2c1
inactive: [1]; at 1.2 µM -3% | [1]; at 3.7 µM -2% | [1]; at 11.0 µM -2% | [1]; at 33.0 µM 10% | [1]; at 100.0 µM 65% | [3]; at 1.2 µM 0% | [3]; at 3.7 µM 6% | [3]; at 11.0 µM 20% | [3]; at 33.0 µM 46% | [14]; at 1.2 µM 0% | [14]; at 3.7 µM -4% | [14]; at 11.0 µM -4% | [14]; at 33.0 µM -8% | [14]; at 100.0 µM 1% | [4]; at 1.2 µM -4% | [4]; at 3.7 µM -1% | [4]; [17] -130% | [4]; at 11.0 µM 13% | [4]; at 33.0 µM 19% | [4]; at 50.0 µM 58.6% | [5]; at 1.2 µM 1% | [5]; at 3.7 µM -1% | [5]; [17] -42% | [5]; at 11.0 µM -5% | [5]; at 33.0 µM 0% | [5]; [18] -7% | [5]; at 50.0 µM 24.1% | [5]; at 100.0 µM 34% | [15]; at 1.2 µM 3% | [15]; at 3.7 µM -1% | [15]; at 11.0 µM 6% | [15]; at 33.0 µM 12% | [15]; at 100.0 µM 59% | [6]; [17] -58% | [6]; [18] 22% | [6]; at 50.0 µM 23.9% | [16]; at 1.2 µM -2% | [16]; at 3.7 µM -2% | [16]; at 11.0 µM -4% | [16]; at 33.0 µM -5% | [16]; at 100.0 µM 36% | [7]; [17] -59% | [7]; [18] 2% | [7]; at 50.0 µM -7.5% | [8]; at 1.2 µM -9% | [8]; at 3.7 µM -8% | [8]; [17] -71% | [8]; at 11.0 µM -5% | [8]; at 33.0 µM -5% | [8]; at 50.0 µM -6.7% | [8]; at 100.0 µM 65% | [9]; at 1.2 µM -2% | [9]; at 3.7 µM -1% | [9]; at 11.0 µM -2% | [9]; at 33.0 µM -3% | [9]; at 100.0 µM 12% | [10]; at 1.2 µM 7% | [10]; at 3.7 µM -5% | [10]; at 11.0 µM -3% | [10]; at 33.0 µM -2% | [10]; at 100.0 µM 26% | [11]; at 1.2 µM 0% | [11]; at 3.7 µM -2% | [11]; at 11.0 µM -5% | [11]; at 33.0 µM 0% | [11]; at 100.0 µM 47% | [12]; [17] -133% | [12]; at 50.0 µM 46.1% | [13]; at 1.2 µM -2% | [13]; at 3.7 µM 0% | [13]; at 11.0 µM 2% | [13]; at 33.0 µM 7% | [13]; at 100.0 µM 60%
active: [3]; at 100.0 µM 87% | [4]; [18] 94% | [4]; at 100.0 µM 98% | [8]; [18] 76% | [12]; [18] 78%

From PubChem BioAssay (NCI)
